# NS1 inh: influenza NS1 inhibition | AID 2326 | Potency, µM (doses to about 46.1 µM), inactives show at the top dose activity, positive = more growth | 270,000 tested, 0.4% active; calls by dose curve; also: actives are rising curves; nearly all actives have a fitted effect of over 50% in size
#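 Recovery from NS1-induced slow growth read by OD600 in budding yeast switched to galactose assay medium (pH 6.0, -URA) at 1:100 dilution. Compound 23 nl per well; the matching strain lacking NS1 serves as control.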
# Cruzain inh noDet: inhibitors of Trypanosoma cruzi cruzain without detergent | P25779 | purified cruzain, Z-FR-AMC fluorescence, no detergent | Potency, µM, for inactives: max response, negative = inhibition, actives largely listed as inhibitors | 200,000 tested, 2.3% active;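 also: plate controls were enzyme without inhibitor for no effect and buffer without enzyme for full effect; nearly all actives have a fitted effect of over 40% in size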
# Target sequence (P25779 123-467 limits assumed): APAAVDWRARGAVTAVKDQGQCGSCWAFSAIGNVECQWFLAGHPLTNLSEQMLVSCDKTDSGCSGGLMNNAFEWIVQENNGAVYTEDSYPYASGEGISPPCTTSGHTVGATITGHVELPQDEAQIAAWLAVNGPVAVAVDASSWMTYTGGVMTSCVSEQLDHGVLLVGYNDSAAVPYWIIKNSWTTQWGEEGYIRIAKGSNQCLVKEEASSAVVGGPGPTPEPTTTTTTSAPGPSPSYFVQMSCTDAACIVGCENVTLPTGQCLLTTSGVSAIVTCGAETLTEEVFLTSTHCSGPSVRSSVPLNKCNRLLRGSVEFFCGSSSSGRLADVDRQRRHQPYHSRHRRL
#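 Purified cruzain at 1.5 nM, pre-incubated 15 min with compound at room temperature in 100 mM sodium acetate pH 5.5, 5 mM DTT, 0.00005% Triton X-100. Reaction started with 2 uM Z-FR-AMC; AMC fluorescence increase over 60 s gives rate.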
# Cruzain inh Det: inhibitors of Trypanosoma cruzi cruzain with detergent. Potency, µM, inactives show max response, negative = inhibition, actives largely listed as inhibitors. 200,000 tested, 0.43% active. purified cruzain, Z-FR-AMC fluorescence, 0.01% Triton. AID 1478. P25779;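 also: plate controls were neutral wells for no effect and buffer without enzyme for full effect; nearly all actives have a fitted effect of over 40% in size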
#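 Read-out: AMC fluorescence (360 nm excitation, 450 nm emission), four reads over 2 min, first-to-third difference used. Conditions: cruzain 1.5 nM, Z-FR-AMC 2 uM, pH 5.5 acetate, 5 mM DTT, 0.01% Triton X-100.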
# The depositor's hits bear a star; ? = inconclusive; . = no result given; ! = a repeat was not active. The entries come from a sample that favours hits as a whole. Unless noted, calls follow the shape of the dose curve; as a rule, active = well fitted curve in the direction sought with a large enough effect; inconclusive = small, poorly fitted or top-dose-only effect, or another doubt; inactive = no such curve, though single readings can be large; an effect the other way counts as inactive or inconclusive. Potency is read from the fitted curve at half-maximal effect.
SMILES,NS1 inh,Cruzain inh noDet,Cruzain inh Det
CCc1c(C)c2cc(Cl)c(O)c(CN3CCCCC3)c2oc1=O,4%,?,32µM*
CCN1C(=O)/C(=C/C=C2/Sc3ccc4ccccc4c3N2CCO)SC1=S,4%,-21%,-3%
CCOc1ccc(-c2nn(-c3ccccc3)cc2/C=C2\SC(=S)N(Cc3ccco3)C2=O)cc1,9%,10µM*,-6%
COc1ccc(/C=C/c2nc(C#N)c(NCCN(C)C)o2)cc1OC,-9%,.,.
O=C(NCc1ccccc1)C(=O)Nc1c2c(nn1-c1ccc(F)cc1)CSC2,.,20µM*,-1%
COc1cccc(NC(=O)/C(C#N)=C/c2c(C)n(Cc3ccc(Cl)cc3)c3ccccc23)c1,.,6.3µM*,-2%
CCc1c(O)nc(SCC(=O)N2CCOCC2)n(-c2ccccc2)c1=O,8%,-13%,4%
COc1cccc2c1Oc1ncccc1N(c1ccc(C(=O)NCc3cccc(C)c3)s1)C2,.,-16%,-4%
CC(C)NC(=O)Cn1c(=O)c2c(ncn2Cc2ccccc2)n(Cc2ccccc2)c1=O,6%,-5%,3%
O=C(c1cccc(NC2=NC3CS(=O)(=O)CC3S2)c1)N1CCN(c2ncccn2)CC1 (stereo unspecified),-11%,.,.
Cc1ccc(CNC(=O)c2nn(C)c3c2CSc2ccc(C)cc2-3)cc1,.,20µM*,-3%
O=C(Cn1cnc2c(cnn2-c2ccc(Cl)cc2)c1=O)NCCc1ccccc1,6%,25µM*,-1%
CCN(CC)C(=S)SSC(=S)N(CC)CC,-52%,7.9µM*!,16µM*!
O=C(CCc1nc2ccccc2c(=O)[nH]1)OCC(=O)c1ccc(C2CCCCC2)cc1,5%,16µM*,-5%
O=C(Nc1cccc(S(=O)(=O)N2CCOCC2)c1)c1c2c(nc3ccccc13)CCC2,4µM*,?,-14%
CC1=NCC[N@@+]1(CCc1ccccc1)Cc1ccccc1,0%,3%,6%
O=C(OCn1nnc2ccccc2c1=O)c1cc2ccccc2o1,9%,.,.
Cc1ccccc1NC(=S)NCc1ccc2c(c1)cc(C)n2C,?,?,-5%
Cc1ccc(OCC(=O)NCCN2CCOCC2)cc1C,0%,4%,-2%
O=S(=O)(NCC(c1ccco1)N1CCN(c2ccccc2)CC1)c1cc(F)ccc1F (stereo unspecified),.,-5%,-5%
Cc1nn(-c2ccc([N+](=O)[O-])cc2)c2c1C(c1cccc(Br)c1)N1C(=N2)C(=O)Nc2ccccc21 (stereo unspecified),21%,4µM*,-3%
COc1ccc(-c2nc(CN3CCC(C(=O)NC4CCCC4)CC3)c(C)o2)cc1OC,-6%,.,.
CCc1ccc(CNC(=O)c2cc3cc(S(=O)(=O)N4CCCCC4)ccc3n2C)cc1,.,-22%,-1%
C=CCNC(=O)NC(=O)COC(=O)/C(C#N)=C/c1cc(C)n(CC(C)C)c1C,-3%,?,-8%
CCC(=O)Nc1nnc(SCC(=O)N2c3ccccc3CC2C)s1 (stereo unspecified),2%,13µM*,3.5µM*
SMILES,NS1 inh,Cruzain inh noDet,Cruzain inh Det
COc1ccc(/C=C(\C#N)C(=O)Nc2cc(S(=O)(=O)N3CCCCC3)ccc2N2CCCCC2)cc1,?,4µM*,-2%
O=C(NCC1CCCO1)/C(=C\c1cccs1)NC(=O)c1ccccc1 (stereo unspecified),-1%,.,.
Cc1nn(CC(=O)N2CCN(c3cccc(Cl)c3)CC2)c(=O)c2c1sc1ccccc12,.,-19%,-5%
COc1ccc(F)cc1S(=O)(=O)n1nnc2ccccc21,-4%,.,.
COc1cc(/C=N/NC(N)=O)ccc1OC(=O)c1cccs1,1%,.,.
COC(=O)c1ccc2c(=O)[nH]c(CN3c4ccccc4CC3C)nc2c1 (stereo unspecified),?,?,-2%
COc1ccc(/C=N/NC(=O)c2nn(-c3ccc(Cl)cc3)c(=O)c3c(N)scc23)cc1,26%,13µM*,-6%
COc1ccc(-c2c(C)c3ccc(O)c(CN4CCCCC4C)c3oc2=O)cc1OC (stereo unspecified),.,3%,-10%
COc1ccc(C(=O)NC(=S)Nc2ccc(S(=O)(=O)Nc3cc(C)on3)cc2)cc1OC,14%,.,.
CCCCCCNC(=O)CCc1c(C)nc2nc(-c3cc(OC)cc(OC)c3)nn2c1C,.,?,1%
CCOC(=O)c1sc2ccccc2c1S(=O)(=O)N1CCN(c2ccccc2)CC1,.,32µM*,-4%
O=c1oc2cc(Oc3ccc(C(F)(F)F)cc3[N+](=O)[O-])ccc2c2c1CCCC2,22%,-10%,-1%
CC1CCN(S(=O)(=O)c2ccc(C(=O)N3CCN(c4ccccc4F)CC3)cc2)CC1,1%,.,.
CCOC(=O)c1ccccc1NC(=O)c1cn(-c2ccc(OC)cc2)c(=O)c2ccccc12,-4%,2%,-7%
